An excerpt weighted towards active compounds, which were near 1.3% of everything screened.
p53 reactivator – qHTS assay for re-activators of p53 using a Luc reporter; H1299 p53-A138V BP100-luciferase reporter, luminescence, 24 h; Potency, µM (titrated, usually from 92.2 µM), for inactives: at the highest dose activity change, positive = activation, most hits filed as activators; 0.063% of 320,000 active; AID 504706, 2011; also: potency is read from the fitted curve at half-maximal effect; % of control where 0% means no effect; nearly all actives have a fitted effect of over 45% in size
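H1299 (p53-null), stable ts p53-A138V + BP100-Luc; 1000 cells/well, Opti-MEM/10% FBS; cpd 4 pt, 1:5; 24 h, 37 deg C, 5% CO2; detection reagent 10 min RT; luminescence.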
BRCA1 expr up – qHTS Assay to Identify Small Molecule Activators of BRCA1 Expression | 1.1% of 380,000 active | Potency, µM (highest dose often 46.1 µM), inactives show top-dose activation, usual class: activators | MCF7-BRCA1-FFLuc reporter, luminescence, 48 h; response scale: scaled: vehicle 0%, 10 µM genistein 100%; also: potency is read from the fitted curve at half-maximal effect; nearly all actives have a fitted effect of over 80% in size
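Activators of BRCA1 expression were detected as increased firefly luciferase luminescence in engineered MCF7 cells after 48 h compound incubation. Signals were scaled to genistein 10 microM as full activation.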
TCR act – Activators of T cell receptors: qHTS campaign; primary human leukocytes, anti-CD3, IL-2 HTRF, 48 h; Potency, µM (doses to about 9.22 µM), inactives show at the top dose activation of IL-2 secretion, actives largely listed as activators; 330,000 tested, under 10 active; AID 504894, 2011; also: % of control where 0% means no effect
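1) Mix primary human leukocytes, a-CD3 beads and compound. 2) Incubate 48 hr. 3) Add HTRF IL-2 reagents (a-IL-2-K, a-IL-2-d2).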
IL2 activator – qHTS of IL-2 Activators; IL-2 activation reporter assay, cell-based qHTS; stimulated with anti-CD3/CD4/CD28 beads; in transgenic mouse T cells; activation, % (series mostly up to about 46 µM); 0.065% of 360,000 active; AID 652025, 2013; in the data active = activation above about 50%; inconclusive = mostly about 30% to 49%; also: 0% is about no effect
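Screening format: compound pinned onto unstimulated transgenic mouse T cells, 60 min incubation, then anti-CD3/anti-CD4/anti-CD28 bead stimulation for 18 hours at 37 degrees C, followed by EGFP and DsRed detection.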
Mito fusion act – qHTS Assay for Small Molecule Inhibitors of Mitochondrial Division or Activators of Mitochondrial Fusion; Potency, µM (titrated, usually from 46.1 µM), without a hit: top-dose growth rescue (activation), usual class: activators; 0.23% of 320,000 active; AID 485298, 2010; S. cerevisiae fusion-defective mutant growth rescue, CellTiterGlo 48 h; also: potency is read from the fitted curve at half-maximal effect; % of control where 0% means no effect; nearly all actives have a fitted effect of over 45% in size
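Yeast fusion mutant, YPEG (non-fermentable carbon), compound, 48 h at 37C non-permissive; CellTiterGlo added, 10 min RT, luminescence read. Rescued growth = division inhibition.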
Active calls of the source: *; ? = inconclusive; nt = no result given; ! = not active in a repeat; [ ] = remark or other dose. Unless noted, calls follow the shape of the dose curve; as a rule, active = well fitted curve in the direction sought with a large enough effect; inconclusive = small, poorly fitted or top-dose-only effect, or another doubt; inactive = no such curve, though single readings can be large; an effect the other way counts as inactive or inconclusive.

SMILES	p53 reactivator	BRCA1 expr up	TCR act	IL2 activator	Mito fusion act
C=CCN1CCc2cccc3c2[C@H]1Cc1ccc(O)c(O)c1-3	nt	-39%	5%	0	4.1µM*!
CC[C@@]1(O)C(=O)OCc2c1cc1n(c2=O)Cc2cc3ccccc3nc2-1	0%	-10%	nt	nt	13µM*!
CC(Cc1ccccc1)NC(=O)/C=C/c1ccc(Cl)cc1 (stereo unspecified)	?	65%	-3%[46.1 µM]	87*	?
CCOC(=O)c1c(/N=C/C2C(=O)NC(=O)NC2=O)sc2c1CCC2	3%	-16%	5%	76*	-1%
NCCCNCCSP(=O)(O)O	nt	nt	nt	nt	-34%
COc1ccc2c(c1)C13CCCCC1C(C2)N(C)CC3 (stereo unspecified)	nt	nt	nt	nt	-30%
O=c1[nH]c(O)c(C=NCCc2ccccc2)c(=O)[nH]1	5%	-1%	0%	0	0%
Clc1ccc(COC(Cn2ccnc2)c2ccc(Cl)cc2Cl)c(Cl)c1 (stereo unspecified)	3%	-47%	6%	-1	3.5µM*
O=C(N/N=C/c1c(O)n(Cc2ccccc2)c(=O)[nH]c1=O)c1ccccc1O	32µM*	-43%	-1%[46.1 µM]	-4	5%
CN(C)P(=O)(C(Cl)=C(N1CCCCC1)N1CCCCC1)N(C)C	32µM*	4%	2%	-1	-4%
COc1ccc(C(=O)CSc2nnc(CNC(=O)c3ccc(S(=O)(=O)N(C)C)cc3)o2)cc1	?	-15%	-3%	1	2%
CN(C)c1ccc(/C=C2/C(=N\O)C3CCN2CC3)cc1	10%	4µM*	2%	-1	14%
CCC1(OC(=O)CN)C(=O)OCc2c1cc1n(c2=O)Cc2cc3ccccc3nc2-1 (stereo unspecified)	12%	?	-1%	-6	0.79µM*
C=CCN(C1=NCCN1)c1c(Cl)cccc1Cl	nt	nt	nt	nt	4%
CSc1cccc(CNC(=O)C2CCC(=O)N(Cc3cccc(C(F)(F)F)c3)C2)c1 (stereo unspecified)	11%	?	-1%	-1	-6%
Cc1cc([C@@H]2CCCN2C)on1	nt	nt	nt	nt	-30%
Cc1cccc(OC(=O)n2c(=S)oc3cc(Cl)ccc32)c1	-6%	3%	9%[46.1 µM]	0	?
COc1cccc(C(=O)C2CCCN(Cc3ccc(F)cc3)C2)c1 (stereo unspecified)	nt	-39%	-8%	-2	-1%
Cc1cccn2c(=O)c3c(nc12)N1CCC(Cc2ccccc2)CC1C1(C3)C(=O)N(C)C(=O)N(C)C1=O (stereo unspecified)	-2%	-82%	5%	-1	18µM*
CC(=O)[C@H]1CCC2C3CC[C@H]4C[C@H](O)CC[C@]4(C)C3CC[C@@]21C (stereo partly specified)	nt	nt	nt	nt	5.2µM*
Nc1c(Br)cc2c3c(cccc13)-c1ccccc1-2	nt	-35%	17%	82*	nt
ClCCN(CCCl)c1ccc(/C=C/c2ccnc3ccccc23)cc1	nt	-30%	nt	nt	nt
C=CCOC(Cn1ccnc1)c1ccc(Cl)cc1Cl (stereo unspecified)	-5%	-11%	1%	0	25µM*
CCOC(=O)CNC(=O)CNC(=O)C(Cc1ccc(N(CCCl)CCCl)cc1)NC(C)=O (stereo unspecified)	1%	30%	-13%	0	-2%
O=c1[nH]cc(F)c(=O)[nH]1	-3%	-27%	-1%	0	2.9µM*!
SMILES	p53 reactivator	BRCA1 expr up	TCR act	IL2 activator	Mito fusion act
COc1ccc(C)cc1NC(=O)c1cccn(Cc2cccc([N+](=O)[O-])c2)c1=O	nt	0%	nt	nt	nt
N#Cc1cc2c(nc1SCC(=O)Nc1ccc(Cl)cc1)C1CCN2CC1	?	-1%	-5%	-1	3%
N#Cc1cc2c(nc1SCC(=O)Nc1cc(Cl)ccc1Cl)C1CCN2CC1	45µM*	25%	9%[46.1 µM]	-4	24%
O=c1[nH]c(O)c(/C=C2\C=Nc3ccc(OCc4ccccc4)cc32)c(=O)[nH]1	nt	-18%	-1%	193*	2%
CCOC(=O)c1c(/N=C/c2c(O)n(-c3cccc(C)c3)c(=O)[nH]c2=O)sc2c1CCCC2	-3%	6%	-1%[46.1 µM]	1	5%
O=C(c1ccc2c(c1)N(Cc1c(F)cccc1Cl)C(=O)c1ccccc1S2)N1CCC2(CC1)OCCO2	nt	0%	nt	nt	nt
Cc1cc(C(=O)CS(=O)(=O)c2ccc(F)cc2)cc(C)c1OC(=O)N(C)C	9%	4µM*	3%	1	-5%
C/C(=N\OC(=O)NC(C)C)c1sc(-c2ccccc2)nc1C	10%	5.6µM*	-3%	-1	7%
C[C@H]1CC[C@@]2(C)[C@@H](CC[C@@H]3[C@@H]2CC[C@]2(C)[C@@H](O)CC[C@@H]32)C1	5%	10%	-54%	-3	13µM*
Cc1ccc(N/N=C/C=C/c2ccco2)cc1	nt	7.9µM*	-7%	-1	nt
CC(=O)NCC(N)C(=O)c1ccc(C)cc1 (stereo unspecified)	nt	-15%	nt	nt	nt
COc1cccc(N2CCN(C(=O)C3CCCN(S(=O)(=O)c4ccc5c(c4)oc(=O)n5C)C3)CC2)c1 (stereo unspecified)	-6%	-8%	0%	-3	?
C[C@]12CCC3C(CC[C@H]4C[C@H](O)CC[C@]34C)C1CC[C@@H]2C(=O)CO (stereo partly specified)	nt	nt	nt	nt	18µM*
Cc1c(N=Cc2c(O)n(CCc3ccccc3)c(=O)[nH]c2=O)c(=O)n(-c2ccccc2)n1C	-2%	-7%	-7%	0	-7%
CCOC(=O)C(NC(=O)C(Cc1ccc(N(CCCl)CCCl)cc1)NC(C)=O)C(C)C (stereo unspecified)	7%	-8%	-9%	0	4µM*
CC(C)(O)[C@@H]1C2OC(=O)[C@@H]1[C@]1(O)C[C@H]3O[C@]34C(=O)O[C@H]2[C@]14C (tested in a mixture with another compound)	nt	nt	nt	nt	-4%
Cc1cccc(N2CCN(C(=O)CCNS(=O)(=O)c3ccc4c(c3)oc(=O)n4C)CC2)c1C	-4%	-6%	-4%	0	20µM*
Cc1c(C(=O)c2cccc3ccccc23)c2cccc3c2n1[C@H](CN1CCOCC1)CO3	nt	-65%	16%	0	9.2µM*
NC(=O)CI	nt	nt	nt	nt	-37%
CC1=C/C(=N\NC(=S)NCCc2ccccc2)CC(C)(C)C1	?	11µM*	4%	7	14%
O=C(Nc1ccccc1C(F)(F)F)c1cccn(Cc2ccccc2)c1=O	nt	-3%	nt	nt	nt
CC(C)(C)C(O)C(Oc1ccc(Cl)cc1)n1cncn1 (stereo unspecified)	1%	5%	-8%	0	35µM*
c1ccc2c(c1)-c1cccc3cccc-2c13	-1%	15%	4%	-1	12%
